Only a selection was taken, and hits are over-represented in it overall.
Vaccinia pol inh: blocks vaccinia virus processive DNA synthesis; normalized absorbance, % (no concentration beside the values); 0.94% of 46,000 active; AID 493162; in vitro processive DNA synthesis, absorbance read-out; active compounds read low; in the data active = normalized absorbance mostly below about 85%, no sharp cut-off; inactive = mostly above about 86%
* hit, by the source's call; ! = not confirmed by another sample.

SMILES	Vaccinia pol inh
O=C1COc2ccc(NC(=O)Oc3ccccc3)cc2N1	94
COC(CNC(=O)CN1CCN(Cc2ccccc2)C1=O)OC	98
COc1ccc(C2NC(=S)NC(C)=C2C(N)=O)cc1 (configuration not stated)	100
O=C(O)c1cccc(N2C(=O)CCC2=O)c1	101
CCC(=O)NC(Nc1sc(C)c(CC)c1C#N)(C(F)(F)F)C(F)(F)F	100
NC(=O)c1ccc(-c2nnc(-c3ccccc3)o2)cc1	94
Cc1cc2nc(-c3ccc(Cl)nc3)[nH]c2cc1C	101
CC(C)c1ccc2c(c1)CCC1C(C)(CNC(=O)/C=C/C(=O)O)CCCC21C (configuration not stated)	81*
COc1ccc(C2NCC3(C)CN2CC(C)C3O)cc1OC (configuration not stated)	101
COc1ccc(CNC(=O)c2cccs2)cc1OC	104
CSCCC(C(=O)O)N1C(=O)CSC1=S (configuration not stated)	88
CCOC(=O)c1sc(Nc2ccccc2)nc1C	98
Cc1cc2c(cc1C)CSC(c1ccc(N(C)CCC#N)cc1)SC2	102
CN(C)Cc1ccc2ccc3cccc4ccc1c2c34	12*
COc1ccc(C2SC[C@H]3C(=O)N(c4ccccc4)C(=S)N23)cc1 (some centres not stated)	85
CN(C)c1ccc(C(C#N)=C(C#N)C#N)cc1	108
Cc1ccc2nc(NC(=O)c3ccccc3C(=O)O)sc2c1	91
CC(CBr)(NS(=O)(=O)c1ccccc1)c1ccccc1 (configuration not stated)	65*
CCOc1cc(/C=c2/sc3nc4ccccc4n3c2=O)ccc1OC	100
CCOC(=O)C1CCCN(C(=O)CSc2ccc3ccccc3c2)C1 (configuration not stated)	94
CCOC(=O)Cn1c2ccc(Cl)cc2c2nc3ccccc3nc21	109
N#CC1=C(N=Cc2cc(Cl)cc(Cl)c2O)CCC1	83*
CN1CCN(C(=O)c2ccc(N)cc2)CC1	93
COc1ccc(OCC(=O)OCc2c(F)cccc2Cl)cc1	91
CC(=O)Oc1cccc(/C=c2/sc3nc(-c4ccc(F)cc4)nn3c2=O)c1	83
SMILES	Vaccinia pol inh
COc1ccc(Nc2c(-c3ccccc3)nc3cnccn23)cc1	95
CC(=O)Oc1c(Sc2ccccc2)c(C)nn1C(C)(C)C	83*
Cc1ccc(N(CC(O)Cn2c3ccccc3c3ccccc32)S(=O)(=O)c2ccccc2)cc1 (configuration not stated)	101
Cc1[nH]c2ccccc2c1N=CN(C)C	100
CCN1CCN(c2cc(C)c3ccc(OC)cc3n2)CC1	99
S=c1[nH]c(-c2ccccc2)c(-c2ccccc2)o1	62*
Cc1ccccc1CNCCc1c[nH]c2ccccc12	95
Cc1ccc(C(=O)Oc2cccnc2I)cc1	119
C[C@@]1(C(=O)O)CC[C@]2(C)CC[C@]3(C)C4=CC=C5C=C(O)C(=O)C=C5[C@]4(C)CC[C@@]3(C)[C@@H]2C1	77*
Nc1nc(-c2cc3cc(Br)ccc3oc2=O)cs1	100
O=C1CSC(=S)N1/N=C/c1cc(Br)cc(Br)c1O	81*
O=C(CCCn1sc2ccccc2c1=O)NC1CCCC1	93
O=C(SC1=NCCc2ccccc21)c1ccccc1	97
CN[C@@H]1CC2(C)OC([C@@H]1OC)n1c3ccccc3c3c4c(c5c6ccccc6n2c5c31)C(=O)NC4 (some centres not stated)	56*
CC(C)C(=O)Nc1nnc(-c2ccccc2)s1	60*
Cn1nc(SCC(=O)n2c3c(c4ccccc42)CCCC3)sc1=S	100
COC(CNC(=O)c1ccc2c(c1)N(Cc1ccc(Cl)cc1)CCS2)OC	94
O=C(O)c1cc(-c2cccs2)nc2ccccc12	91
Cc1ccc(-n2c(-c3ccccc3)csc2=NC(=O)c2ccccc2)cc1	100
Nn1c(CCCc2nc3ccccc3c(=O)n2N)nc2ccccc2c1=O	100
CCOC(=O)c1oc2ccccc2c1NC(=O)c1ccc(S(=O)(=O)N(C)C)cc1	104
COc1ccc(-c2ccnc(SCC(=O)c3ccc(Cl)cc3)n2)cc1	99
O=C(/C=C/c1ccco1)Nc1cccc(NC(=O)/C=C/c2ccco2)n1	85*
FC(F)(F)c1nnc2n1Nc1nc3ccccc3nc1S2	100
COc1ccc(C2N(C)C(=O)c3ccccc3S2(=O)=O)cc1 (configuration not stated)	104
SMILES	Vaccinia pol inh
CCOC(=O)c1cc(-c2ccccc2)n(CCC(=O)O)c1C	88
CCN(CC)CCNc1ccc(CO)c2sc3ccccc3c(=O)c12	60*
Cc1ccc(N(C(=O)COc2c(C)cccc2C)S(=O)(=O)c2ccc(Cl)cc2)cc1	100
O=C(O)c1cc(Br)c2ccccc2c1O	94
Cc1cccn2cc(CNC(=O)c3ccccc3)nc12	102
NNc1nc2ccccc2s1	78*
Nc1nccc(-c2ccc(Oc3ccc(Cl)cc3)cc2Cl)n1	76*
Cc1noc(-c2ccccc2)c1NC(=O)N1CCSCC1	100
COc1ccc2c(=O)c(Oc3cc(C)ccc3C)coc2c1	100
CCSc1nc(C)c2cc(OC)ccc2n1	100
Nc1ccc2nc(CCC(=O)O)[nH]c2c1	101
CCOC(=O)N1CCN(C(=O)CCn2c(=S)[nH]c3cc4c(cc3c2=O)OCO4)CC1	98
CCCCc1nc2ccccc2n1CC(=O)Nc1ccccc1C	100
O=C(O)/C=C/c1ccc(Br)o1	72*
CCOc1ccc(NC(=O)CSc2c[nH]c3ccccc23)cc1	100
CN1C(=O)c2ccccc2C(C(=O)NCCCN2CCCCC2)C1c1cccs1 (configuration not stated)	97
CNC(=O)CC1Nc2ccccc2NC1=O (configuration not stated)	103
CCCn1c(O)c(N=O)c2ccccc21	100
Cc1cc2nccc(-c3ccccc3)n2n1	94
Cc1cc(C)nc(NC2=NCCN2)n1	48*
Cc1ccc(NC2SC(=O)NC2=O)cc1Cl (configuration not stated)	99
COc1ccc2cc3cc(C(=O)NCc4ccco4)oc3nc2c1	87
c1cc(N2CCOCC2)ccc1NC1=NCCS1	89
CCOC(=O)c1c(C)n(-c2ccc(OC)cc2)c2ccc(OC)cc12	100
COc1ccc(Cc2nccc3cc(OC)c(OC)cc23)cc1OC	97
SMILES	Vaccinia pol inh
CC(C)c1ccc(NC(=O)[C@@H](c2ccccc2)N2Cc3ccccc3C2=O)cc1	98
CSCCC(C(=O)O)N1C(=O)/C(=C/c2ccc(O)cc2)SC1=S (configuration not stated)	98
NC(=NCc1ccccc1)NC(=O)c1nc(Cl)c(N)nc1N	59*!
O=C(Sc1ccc(Cl)cc1)c1ccc(-c2cccs2)s1	99
CC(C)CCNC(=O)c1cc2c(s1)CSC2	102
COc1ccc2c(C)cc(Cl)nc2c1	91
CC1=NN(C(N)=S)C(=O)C1C(c1ccccc1)C(C#N)C#N (configuration not stated)	98
O=C(O)CCCC(=O)Nc1ccc(-c2nc3ccccc3[nH]2)cc1	60*
Clc1cc(NCc2ccc3c(c2)OCO3)ccc1N1CCOCC1	101
CCN1CN=C(SCc2cccc(C#N)c2)NC1	69
O=C(CCS(=O)(=O)c1ccc(Br)s1)NC(c1ccccc1)c1ccccc1	102
CN1C(=O)/C(=C/c2cn(CC(=O)N3CCOCC3)c3ccccc23)C(=O)NC1=S	100
COc1ccc(Cl)cc1NC(=O)/C(C)=C\C(=O)O	93
O=C1NC(=S)N/C1=C\c1ccco1	100
